# Source: the supplement of paper PMC5662767
# Counter-ions that a name gives are not always drawn.
# Test system: Drosophila S2 cl14 SmoIP sensor cells
# Experiment: normalized SmoIP GFP fluorescence (untreated unstimulated = 0%, untreated Hh-stimulated = 100%); higher = more Smo activation sensor fluorescence
# Conditions: compound concentration: 2 uM, 24 h
# [1] = stimulation: Hh conditioned medium (+Hh)
# [2] = stimulation: mock conditioned medium (-Hh)
# 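Also: flow cytometry read-out as median GFP intensity of gated cells, compounds added 30 min before Hh-conditioned or mock medium, mock-treated cells serving as unstimulated baseline.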
Compound,normalized SmoIP GFP fluorescence [1],normalized SmoIP GFP fluorescence [2]
CN(C)CCCCC(=O)Nc1ccc(NC(=S)NC(=O)c2ccc(C(C)(C)C)cc2)cc1 [tenovin-6],112%,3.49%
CCCCNC(=O)NS(=O)(=O)c1ccc(C)cc1 [tolbutamide],108%,-16.8%
Nc1c(Br)cc(Br)cc1CN[C@H]1CC[C@H](O)CC1 [ambroxol-hcl],106%,-2.82%
O=C(O)C(O)Cc1ccc(O)c(O)c1 (stereo not drawn) [Sodium-Danshensu],93.6%,-2.82%
CC(C)OC(=O)C1=CN(C(=O)c2ccc(F)c(F)c2)CC(C)(C)c2c1[nH]c1ccccc21,117%,12.5%
CC(C)NCC(O)COc1cccc2ccccc12 (stereo not drawn) [propranolol-hcl],111%,-1.63%
CNC(=O)c1ccccc1Nc1nc(Nc2ccc(N3CCOCC3)cc2OC)ncc1Cl,163%,22.3%
Cc1onc(-c2ccccc2)c1-c1ccc(S(N)(=O)=O)cc1 [valdecoxib],104%,-5.49%
Cc1ccc(S(=O)(=O)NC(=O)NN2CC3CCCC3C2)cc1 (stereo not drawn) [gliclazide-diamicron],111%,-13.7%
CC1(C)O[C@@H]2[C@@H](CO[C@@]3(COS(N)(=O)=O)OC(C)(C)O[C@@H]23)O1 [Topiramate],114%,5.45%
CCc1cccc2c3c([nH]c12)C(CC)(CC(=O)O)OCC3 (stereo not drawn) [Etodolac],104%,-3.17%
CC(=O)Oc1cc(C(F)(F)F)ccc1C(=O)O [triflusal],111%,-4.58%
Nc1nccc2c1ncn2[C@@H]1C=C(CO)[C@@H](O)[C@H]1O [3-deazaneplanocin-a-dznep],142%,0.702%
Nc1cccc2c1C(=O)N(C1CCC(=O)NC1=O)C2=O (stereo not drawn) [Pomalidomide(CC-4047)],103%,10.4%
C[C@H](N[C@@H](CCc1ccccc1)C(=O)O)C(=O)N1CCC[C@H]1C(=O)O [Enalaprilat],117%,-0.265%
Cc1cc(N2CCOCC2)ccc1Nc1nc(NC2CCCCC2)c2[nH]cnc2n1,93.8%,-2.64%
NC1(Cc2ccc(Cl)cc2)CCN(c2ncnc3[nH]ccc23)CC1,115%,8.36%
CNCCC(Oc1ccc(C(F)(F)F)cc1)c1ccccc1 (stereo not drawn) [Fluoxetine-hydrochloride],111%,1.89%
C[C@@H](c1ncncc1F)[C@](O)(Cn1cncn1)c1ccc(F)cc1F [Voriconazole],101%,1.57%
CCC(C)(Oc1ccc(C2(c3ccc(OC(C)(CC)C(=O)O)cc3)CCCCC2)cc1)C(=O)O (stereo not drawn) [clinofibrate],131%,-14.5%
COC(=O)C1=C(C)NC(C)=C(C(=O)OC(C)C)C1c1cccc2nonc12 (stereo not drawn) [Isradipine(Dynacirc)],112%,3.72%
CCn1cc(-c2ccnc3[nH]c(-c4cccc(CN(C)C)c4)cc23)c(-c2ccc(NC(=O)N(C)C)cc2)n1,173%,-0.747%
CCOC(=O)[C@H](CCc1ccccc1)N[C@@H](C)C(=O)N1CCC[C@H]1C(=O)O [Enalapril-maleate(Vasotec)],97.8%,-15.1%
CNC(=O)c1ccc(C)c(-n2c(C)cc(OCc3ccc(F)cc3F)c(Br)c2=O)c1,130%,-8.41%
CC(C)NCC(O)COc1ccc(COCCOC(C)C)cc1 (stereo not drawn) [Bisoprolol-Fumarate],103%,8.79%

Compound,normalized SmoIP GFP fluorescence [1],normalized SmoIP GFP fluorescence [2]
CCCCCCCCOc1ccccc1C(=O)Nc1ccc(C(=O)OCC[N+](C)(CC)CC)cc1 [otilonium-bromide],109%,-1.85%
Cc1c(Cn2c(C)nc3c(C(=O)O)cc(N4CCOCC4)cc32)cccc1C(F)(F)F,108%,0.966%
O=C1NC(=O)/C(=C/c2ccc(-c3ccc(F)cc3O)o2)S1,99.3%,0.588%
COc1cccc2cc(-c3nc([C@H]4CC[C@H](C(=O)O)CC4)n4ncnc(N)c34)[nH]c12,54.2%,-5.17%
O=C(O)COCCN1CCN(C(c2ccccc2)c2ccc(Cl)cc2)CC1 (stereo not drawn) [Cetirizine-di-hcl],90.4%,-7.27%
Cn1nnc2c(C(N)=O)ncn2c1=O [Methazolastone],110%,3.18%
O=C(O)CCCc1ccccc1 [sodium-phenylbutyrate],112%,-2.93%
CCOc1ccc(Cc2cc([C@@H]3O[C@H](CO)[C@@H](O)[C@H](O)[C@H]3O)ccc2Cl)cc1 [Dapagliflozin],75.9%,1.57%
Cc1ccc2c(c1)C(=O)C1(O)CCN(c3ccccc3)C1=N2 (stereo not drawn) [blebbistatin],105%,-0.378%
CCCSc1nc(N[C@@H]2C[C@H]2c2ccc(F)c(F)c2)c2nnn([C@@H]3C[C@H](OCCO)[C@@H](O)[C@H]3O)c2n1 [ticagrelor],113%,-3.39%
O=C(Nc1cccc(C(F)(F)F)c1)Nc1cc(S(=O)(=O)NC2CC2)ccc1-c1ccsc1,111%,-3.05%
COc1cc2ncnc(Nc3ccc(F)c(Cl)c3)c2cc1OCCCN1CCOCC1 [Gefitinib],116%,-4.53%
CCOC(=O)c1ncn2c1CN(C)C(=O)c1cc(F)ccc1-2 [Flumazenil],110%,1.57%
O=C1NCCc2[nH]c(-c3ccncc3)cc21,164%,-0.477%
CCOc1ccc(NC(C)=O)cc1 [phenacetin],131%,9.08%
CC(=O)O[C@]1(C(C)=O)CC[C@H]2[C@@H]3C=C(C)C4=CC(=O)CC[C@]4(C)[C@H]3CC[C@@]21C [Megestrol-Acetate],106%,-0.804%
Cc1cnc(Nc2ccc(OCCN3CCCC3)cc2)nc1Nc1cccc(S(=O)(=O)NC(C)(C)C)c1,173%,8.54%
CN1CCC[C@@H]1Cc1c[nH]c2ccc(CCS(=O)(=O)c3ccccc3)cc12 [eletriptan-hydrobromide],106%,-2.71%
Nc1ncnc2n[nH]c(Nc3ccc(F)cc3)c12,89.9%,2.64%
Cc1ccc(Nc2nccc(N(C)c3ccc4c(C)n(C)nc4c3)n2)cc1S(N)(=O)=O [pazopanib],107%,1.95%
Cc1cc(Nc2cc(N3CCN(C)CC3)nc(/C=C/c3ccccc3)n2)n[nH]1,136%,23.8%
C[N+]1(C)CCC(=C(c2ccccc2)c2ccccc2)CC1 [diphemanil-methylsulfate],110%,-3.62%
NS(=O)(=O)c1ccc(NC(=O)Nc2ccc(F)cc2)cc1,101%,-3.05%
O=C1NC(=O)/C(=C/c2ccc3c(c2)OC(F)(F)O3)S1,114%,7.01%
